For 18 compounds, growth inhibition results are on record in PubChem BioAssay (NCI).

The panel holds about 79,000 compounds, 15% with a hit somewhere; the sample as a whole holds those more often. A number with no mark means an inactive call. The source made the active and inactive calls. Rule as the data show it: active = growth inhibition above about 70%; inactive = the rest.

This test is described as follows: NCI Yeast Anticancer Drug Screen. Data for the mlh1 rad18 strain (AID 175). Particulars: S. cerevisiae mlh1 rad18 strain growth inhibition; at 50.0 µM; active compounds read high. The method, boiled down:
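In this whole-cell yeast screen, a strain with altered DNA damage repair is challenged with compound, and its growth is measured against matched vehicle-treated controls.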
In the case of `CC(CC(C#CCN(C)C)N(C)C)CC(C)(C)C` (stereo not drawn), the growth inhibition is 38.6%.
In the case of `CCCCCCCCCCNC(=O)C[n+]1cccc(C(=O)NCc2ccccc2)c1`, the growth inhibition is 99.5% (active).
Then `Cc1ccc(N2C(N)=C(C#N)C(C#N)(C#N)C2c2ccccc2)cc1` (stereo not drawn), with 90.5% (active); and `O=[N+]([O-])c1cccc(Cl)c1C(Nc1nncs1)Nc1nncs1`, with 68.3%.
With `CCCC(C(=O)OCCNC1CCCCC1)c1ccccc1` (stereo not drawn) the figure was 55.2%; with `BrCc1ccc([Si](c2ccccc2)(c2ccccc2)c2ccc(CBr)cc2)cc1`, 53.5%.
Then `CCCCC(O)(c1ccccc1)C(O)(c1ccccc1)c1c(F)c(F)c(F)c(F)c1F` (stereo not drawn), with 97.2% (active); and `C/C=C\C=N\NC(N)=S`, with 28.6%.
Take `NCCc1ccc2oc3cc(=O)c4ccccc4c-3nc2c1`: the growth inhibition was 80.8% (active).
With `CC(C)=CCc1ccc(O)cc1` the figure was 1.75%; with `CCCCCCCCCCCCCC/[N+]([O-])=C/c1ccc([N+](=O)[O-])o1`, 54.2%.
Consider `Fc1ccc(CSC(=S)Nc2ccc(Br)cc2)cc1`, for which the growth inhibition was 95.5% (active).
In the case of `C/C(=N\NC(=S)N1CCN(C2CCCCC2)CC1)c1ccccn1`, the growth inhibition is 95.7% (active).
Then `Cc1ccccc1N=Nc1sc(N)nc1-c1ccccc1`, with 43.7%; and `CN(c1ccc(C(N)=O)cc1)c1c(O)c2ccccc2[nH]c1=O`, with 15.5%; and `Fc1ccc(CSC(=S)Nc2cccc(C(F)(F)F)c2)cc1`, with 99.5% (active).
On to `COc1ccccc1C(C)c1ccc2ccccc2c1C(=O)O` (stereo not drawn), for which the growth inhibition was 96% (active).
With `CNC(=O)OCc1c(-c2ccccc2)c(-c2ccccc2)n(-c2ccc(OC)cc2)c1COC(=O)NC` the figure was 91% (active).
